Measurements from PubChem BioAssay (EPA / NIEHS).
Active and inactive are the calls of the source. Rule for the calls: active = hit-call score of the fitted dose curve at least 0.9, where 1 is the maximum; inactive = score below 0.9.

assay: ATG_AP_2_CIS: Attagene CIS-FACTORIAL HepG2 Assay for human Activator Protein 2 (AP-2) (AID 2282932); details: HepG2 AP-2 cis-reporter, Attagene transcription factor profiling; actives raise or lower the signal
Description: ATG_CIS is a cell-based, multiplexed-readout assay that uses HepG2, a human liver cell line, with measurements taken at 24 hours after chemical dosing in a 24-well plate.ATG_AP_2_CIS is one of 52 assay component(s) measured or calculated from the ATG_CIS assay. It is designed to make measurements of mRNA induction, a form of inducible reporter, as detected with fluorescence intensity signals by Reverse transcription polymerase chain reaction (RT-PCR) and Capillary electrophoresis technology.Data from the assay component ATG_AP_2_CIS was analyzed into 1 assay endpoint. This assay endpoint, ATG_AP_2_CIS, was analyzed with bidirectional fitting relative to DMSO as the negative control and baseline of activity. Using a type of inducible reporter, measures of mRNA for gain or loss-of-signal activity can be used to understand the reporter gene at the transcription factor-level as they relate to the gene TFAP2A and TFAP2B and TFAP2D. Furthermore, this assay endpoint can be referred to as a primary readout, because this assay has produced multiple assay endpoints where this one serves a reporter gene function. To generalize the intended target to other relatable targets, this assay endpoint is annotated to the dna binding intended target family, where the subfamily is basic helix-turn-helix leucine zipper.
Human liver HepG2 cells are transiently transfected with multiple reporter transcription units (MRTUs) in 6-well plates using FuGene 6 reagent (Roche; 3 ml FuGene/1 mg DNA). The MRTU constructs are regulated by a cis-regulating element (promoter). […] A major difference between the CIS and TRANS system is that in CIS activities of endogenous TFs are measured, whereas the TRANS assay evaluates changes in activities of exogenous, chimeric NR-Gal4 proteins. […] At the end of 24 hour incubation, total RNA was isolated using TriZol reagent (Invitrogen). The isolated RNA is then reverse-transcribed using oligo(dT) primer and Mo-MLV reverse transcriptase (Invitrogen) with DNAse I (Ambion) treatment for 30 min. The one-tenth of the produced cDNA was amplified by PCR using Taq DNA polymerase (Invitrogen) and two reporter sequence-specific primers. The PCR products were fluorescently labeled by primer extension with 6-arboxyfluorescein (6-FAM) 5'-labeled reporter sequence-specific primer (2 min at 95 C, 20 s at 68 C and 10 min at 72 C) and these products were digested with 5U of HpaI (New England Biolabs) for 2h at 37 C. The fragments were purified using Qiaquick PCR columns (Qiagen), analyzed on an ABI 3130xL genetic analyzer (Applied Biosystems) with peak positions identified by using a set of X-rhodamine (ROX)-labeled MapMarker1000 molecular weight standards (BioVentures). The raw capillary electrophoresis data was processed using Attagraph software (Attagene).

Question: With `CC=CC=CCOC(=O)C(C)C` as the compound, how does the outcome read?
Answer: inactive

Question: For `c1ccc2[nH]cnc2c1`, which outcome is on record?
Answer: inactive

Question: Which outcome does the source give for `CS(=O)(=O)c1ccc(C2=C(c3ccccc3)C(=O)OC2)cc1` here?
Answer: inactive

Question: For `CC(C)Nc1nc(N)nc(Cl)n1`, which outcome is on record?
Answer: inactive

Question: For `CC(CN=Cc1ccccc1O)N=Cc1ccccc1O` (stereo not given), which outcome is on record?
Answer: inactive

Question: Which outcome does the source give for `C[Si](C)(C)O[Si](C)(C)C` here?
Answer: inactive

Question: For `COc1ccc(CCN2CCC(Nc3nc4ccccc4n3Cc3ccc(F)cc3)CC2)cc1`, which outcome is on record?
Answer: inactive

Question: With `COCCOC(=O)c1ccccc1C(=O)OCCOC` as the compound, how does the outcome read?
Answer: inactive

Question: With `CCCCCCCCCCCC(=O)OCC(O)CO` (stereo not given) as the compound, how does the outcome read?
Answer: inactive

Question: With `Nc1ccc2c(O)cc(S(=O)(=O)O)cc2c1` as the compound, how does the outcome read?
Answer: inactive

Question: With `NCc1ccco1` as the compound, how does the outcome read?
Answer: inactive

Question: Which outcome does the source give for `O=C1OC2(c3ccccc31)c1ccc(O)c(Br)c1Oc1c2ccc(O)c1Br` here?
Answer: inactive

Question: Which outcome does the source give for `COCCc1ccc(OCC(O)CNC(C)C)cc1` (stereo not given) here?
Answer: inactive

Question: Which outcome does the source give for `O=CN1CCOCC1` here?
Answer: inactive

Question: Which outcome does the source give for `[Cl][Au]([Cl])[Cl]` here?
Answer: inactive

Question: For `O=C1NC2NC(=O)NC2N1` (stereo not given), which outcome is on record?
Answer: inactive

Question: For `CCC(=O)O[C@@H]1C[C@H]2CC[C@]1(C)C2(C)C`, which outcome is on record?
Answer: inactive

Question: For `C=CC(=O)OCCCC`, which outcome is on record?
Answer: inactive

Question: For `CCOc1ccc(NC(=O)CC(C)=O)cc1`, which outcome is on record?
Answer: inactive

Question: Which outcome does the source give for `CCCCCCCCCCCCCC(=O)OCC(O)CO` (stereo not given) here?
Answer: inactive

Question: Which outcome does the source give for `ClC(c1ccccc1)(c1ccccc1)c1ccccc1` here?
Answer: inactive

Question: For `C=C1C[C@]23C[C@@]1(O)CC[C@H]2[C@@]12C=C[C@H](O)[C@@](C)(C(=O)O1)[C@H]2[C@@H]3C(=O)O`, which outcome is on record?
Answer: inactive

Question: With `COc1ccccc1[N+](=O)[O-]` as the compound, how does the outcome read?
Answer: inactive

Question: Which AC50 does the source give for `O=C(CS)OCCOC(=O)CS` here?
Answer: 100 µM (active)

Question: Which outcome does the source give for `O=[N+]([O-])c1cccc(Cl)c1` here?
Answer: inactive

Question: For `COC(=O)c1cccnc1`, which outcome is on record?
Answer: inactive

Question: With `Cc1c(C2(c3cc(Br)c(O)c(Br)c3C)OS(=O)(=O)c3ccccc32)cc(Br)c(O)c1Br` as the compound, how does the outcome read?
Answer: inactive

Question: For `NCCNc1cccc2ccccc12`, which AC50 is on record?
Answer: 100 µM (active)

Question: For `O=C1OC(=O)c2c(Br)c(Br)c(Br)c(Br)c21`, which outcome is on record?
Answer: inactive

Question: Which outcome does the source give for `Cc1cccc(Nc2ccccc2)c1` here?
Answer: inactive

Question: With `CN(C)CCOc1ccc(/C(=C(/CCCl)c2ccccc2)c2ccccc2)cc1` as the compound, how does the outcome read?
Answer: inactive

Question: With `O=C1c2ccccc2C(=O)c2c(O)ccc(O)c21` as the compound, how does the outcome read?
Answer: inactive

Question: For `COCCOCCOCCO`, which outcome is on record?
Answer: inactive

Question: With `CCOC(=O)[C@@H](C)Oc1ccc(Oc2nc3ccc(Cl)cc3o2)cc1` as the compound, how does the outcome read?
Answer: inactive

Question: Which outcome does the source give for `CCOC(=O)COC(=O)c1cc(Oc2ccc(C(F)(F)F)cc2Cl)ccc1[N+](=O)[O-]` here?
Answer: inactive

Question: Which outcome does the source give for `Oc1ccc2cc(SSc3ccc4cc(O)ccc4c3)ccc2c1` here?
Answer: inactive

Question: With `O=c1c(O)c(-c2ccc(O)cc2)oc2cc(O)cc(O)c12` as the compound, how does the outcome read?
Answer: inactive

Question: With `OCCCCC(O)CO` (stereo not given) as the compound, how does the outcome read?
Answer: inactive

Question: Which outcome does the source give for `Nc1ccc(Cl)c([N+](=O)[O-])c1` here?
Answer: inactive

Question: With `CC=Cc1ccc(OCC)c(O)c1` as the compound, how does the outcome read?
Answer: inactive
